HRas wt GTP – human HRas wildtype GTP binding, change in either direction. P01112. GST-Ras wt beads, Bodipy-FL-GTP binding, flow cytometry; actives lie on both sides. GTP binding activity, % at 10 µM. 0.14% of 190,000 active. AID 759;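 active = GTP binding activity at least 20% away from the 100% baseline, either lowered as inhibitor or raised as activator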
Target sequence (P01112 whole entry, looked up): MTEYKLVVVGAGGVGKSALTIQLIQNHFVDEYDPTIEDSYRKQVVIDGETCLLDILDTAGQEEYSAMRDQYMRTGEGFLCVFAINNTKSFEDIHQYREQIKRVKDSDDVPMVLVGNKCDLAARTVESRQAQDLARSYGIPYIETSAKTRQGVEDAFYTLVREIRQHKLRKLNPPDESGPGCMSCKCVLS
Rab2A wt mod – changes GTP binding to wildtype dog Rab2A, up or down | GTP binding activity, % at 10 µM | P61105 | 0.19% of 190,000 active | GST-Rab2 wt beads, Bodipy-GTP binding, flow cytometry;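 active = GTP binding activity at least 20 points away from 100%, either lowered or raised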
Cdc42 wt GTP – changes GTP binding to wildtype human Cdc42 | P60953 | AID 761 | GST-Cdc42 beads, Bodipy-GTP binding, flow cytometry; actives lie on both sides | percent activity (GTP binding), % at 10 µM | 0.2% of 190,000 active;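 active = percent activity GTP binding at least 20 points away from the 100% baseline, either down as inhibitor or up as activator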;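 note: median bead fluorescence of bound Bodipy-FL-GTP at 100 nM; below 100% means less GTP binding so inhibitor and above means activator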
Target sequence (P60953 whole entry, looked up): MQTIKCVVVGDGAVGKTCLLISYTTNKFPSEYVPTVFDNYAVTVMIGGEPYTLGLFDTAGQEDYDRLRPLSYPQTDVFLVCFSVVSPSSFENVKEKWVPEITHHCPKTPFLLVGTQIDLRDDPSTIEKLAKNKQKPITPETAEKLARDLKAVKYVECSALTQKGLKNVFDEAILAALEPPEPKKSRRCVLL
Rac1 wt modul – alters GTP binding to wildtype human Rac1; P63000; GST-Rac1 beads, fluorescent GTP binding, flow cytometry; actives lie on both sides; 0 = cold GTP competed, 100 = untreated; GTP binding activity (% of control), % at 10 µM; 0.27% of 190,000 active;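 active = GTP binding activity at least 20 points away from the 100% control level, either lower or higher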
Rac1 act GTP bind – human Rac1 activated mutant GTP binding change | GST-Rac1 activated beads, fluorescent GTP binding, flow cytometry; actives lie on both sides; 100% means binding = to untreated wells | P63000 | 0.11% of 190,000 active | percent activity (GTP binding), % at 10 µM;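 active = GTP binding at least 20 percentage points away from the 100% baseline, in either direction, so actives lie on both sides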
Rab7 wt modul – modulators of GTP binding to dog Rab7 wildtype GTPase. GTP binding activity (percent of control), % at 10 µM. GST-Rab7 beads, fluorescent GTP binding, flow cytometry; actives lie on both sides; untreated = 100%, excess cold GTP = 0%. AID 758. 0.055% of 190,000 active;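 active = fluorescent GTP binding to Rab7 beads changed by at least 20 points from the 100% baseline, either direction, mostly lower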;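 note: median green fluorescence of bound Bodipy-FL-GTP per Rab7 bead population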
A number is an active result; [ ] = remark or other dose. The list is not random: actives were taken first. Their share in the collection is about 0.38%.

`Cc1cc([N+](=O)[O-])nn1CC(=O)NCc1nc2ccccc2[nH]1` gave HRas wt GTP inactive, Rab2A wt mod inactive, Cdc42 wt GTP inactive, Rac1 wt modul inactive, Rac1 act GTP bind inactive and Rab7 wt modul inactive.
`Cc1ccc(Cc2ccc(C(=O)NNC(N)=S)o2)cc1` gave HRas wt GTP inactive, Rab2A wt mod inactive, Cdc42 wt GTP inactive, Rac1 wt modul inactive, Rac1 act GTP bind inactive and Rab7 wt modul inactive.
COC(=O)c1cc(NC(=O)c2cccc([N+](=O)[O-])c2C)ccc1Cl was read as HRas wt GTP inactive, Rab2A wt mod inactive, Cdc42 wt GTP inactive, Rac1 wt modul inactive, Rac1 act GTP bind inactive and Rab7 wt modul inactive.
`COc1ccc(CNC(C)C(=O)Nc2ccc3ccccc3c2)cc1OC` (stereo not given) gave HRas wt GTP inactive, Rab2A wt mod inactive, Cdc42 wt GTP inactive, Rac1 wt modul inactive, Rac1 act GTP bind inactive and Rab7 wt modul inactive.
`CCOc1cc(/C=N/NC(=O)C(C)Sc2ccccc2)ccc1O` (stereo not given) gave HRas wt GTP inactive, Rab2A wt mod inactive, Cdc42 wt GTP inactive, Rac1 wt modul 78.0, Rac1 act GTP bind inactive and Rab7 wt modul inactive.
CCN(C(=O)COC(=O)/C=C/c1c(C)nn(Cc2ccc(C)cc2)c1C)C1CCS(=O)(=O)C1 (stereo not given) was read as HRas wt GTP inactive, Rab2A wt mod inactive, Cdc42 wt GTP inactive, Rac1 wt modul inactive, Rac1 act GTP bind inactive and Rab7 wt modul inactive.
CN(/N=C/C=C/c1ccccc1)C1=NS(=O)(=O)c2ccccc21 was read as HRas wt GTP 68.0, Rab2A wt mod 72.0, Cdc42 wt GTP 74.0, Rac1 wt modul 65.0, Rac1 act GTP bind inactive and Rab7 wt modul inactive.
`O=C(O)CC/C(=C\c1cccc(NC(=O)c2ccccc2Cl)c1)c1nc2ccccc2s1` gave HRas wt GTP inactive, Rab2A wt mod inactive, Cdc42 wt GTP inactive, Rac1 wt modul inactive, Rac1 act GTP bind inactive and Rab7 wt modul inactive.
For Cc1ccc(NC(=S)Nc2ccc3nc(-c4ccccn4)c(-c4ccccn4)nc3c2)cc1C the results were HRas wt GTP inactive, Rab2A wt mod inactive, Cdc42 wt GTP inactive, Rac1 wt modul 125[activator], Rac1 act GTP bind inactive and Rab7 wt modul inactive.
`Cc1cc(C(=O)Cn2nc(C(=O)O)c3ccccc3c2=O)c(C)n1-c1ccc(OC(F)F)cc1` gave HRas wt GTP inactive, Rab2A wt mod inactive, Cdc42 wt GTP 79, Rac1 wt modul inactive, Rac1 act GTP bind inactive and Rab7 wt modul inactive.
COc1ccc(C(=O)NNC(=O)c2ccc(S(=O)(=O)N3CCCCC3)cc2)cc1 was read as HRas wt GTP inactive, Rab2A wt mod inactive, Cdc42 wt GTP inactive, Rac1 wt modul inactive, Rac1 act GTP bind inactive and Rab7 wt modul inactive.
CC(C)(C)CC(=O)NC(=S)NCc1ccco1 was read as HRas wt GTP inactive, Rab2A wt mod inactive, Cdc42 wt GTP inactive, Rac1 wt modul 125.0[activator], Rac1 act GTP bind inactive and Rab7 wt modul inactive.
`Cc1sc2ncnc(N/N=C/c3ccc(O)cc3)c2c1C` gave HRas wt GTP inactive, Rab2A wt mod 77, Cdc42 wt GTP inactive, Rac1 wt modul inactive, Rac1 act GTP bind inactive and Rab7 wt modul inactive.
`Cc1ccc(/C=N/NC(=O)c2ccc(Cn3cc([N+](=O)[O-])cn3)o2)cc1` gave HRas wt GTP inactive, Rab2A wt mod inactive, Cdc42 wt GTP inactive, Rac1 wt modul inactive, Rac1 act GTP bind inactive and Rab7 wt modul inactive.
`O=C(O)/C=C\C(=O)Nc1cccc(C(=O)Nc2cccc(O)c2)c1` gave HRas wt GTP inactive, Rab2A wt mod inactive, Cdc42 wt GTP inactive, Rac1 wt modul 76.0, Rac1 act GTP bind inactive and Rab7 wt modul inactive.
For CCOc1ccc(-n2c(=O)c3sccc3n(Cc3cccc([N+](=O)[O-])c3)c2=O)cc1 the results were HRas wt GTP inactive, Rab2A wt mod inactive, Cdc42 wt GTP inactive, Rac1 wt modul inactive, Rac1 act GTP bind inactive and Rab7 wt modul inactive.
CCOC(=O)c1ccc2c(c1)nc(SCc1cn3ccsc3n1)n2CC was read as HRas wt GTP inactive, Rab2A wt mod inactive, Cdc42 wt GTP inactive, Rac1 wt modul inactive, Rac1 act GTP bind inactive and Rab7 wt modul inactive.
CCn1c(NCc2cccs2)nc2ccccc21 was read as HRas wt GTP inactive, Rab2A wt mod inactive, Cdc42 wt GTP inactive, Rac1 wt modul inactive, Rac1 act GTP bind inactive and Rab7 wt modul inactive.
`CCCc1cc(=O)[nH]c(SCc2ccccc2)n1` gave HRas wt GTP inactive, Rab2A wt mod inactive, Cdc42 wt GTP inactive, Rac1 wt modul inactive, Rac1 act GTP bind inactive and Rab7 wt modul inactive.
CCOC(=O)c1c(NC(=O)/C=C/c2ccc3c(c2)OCO3)sc(C)c1CC was read as HRas wt GTP inactive, Rab2A wt mod inactive, Cdc42 wt GTP inactive, Rac1 wt modul inactive, Rac1 act GTP bind 77 and Rab7 wt modul inactive.
Screening CO/N=C/NC(=O)NOCc1ncc(C(F)(F)F)cc1Cl returned HRas wt GTP inactive, Rab2A wt mod inactive, Cdc42 wt GTP inactive, Rac1 wt modul 123.0[activator], Rac1 act GTP bind inactive and Rab7 wt modul inactive.
Screening Cc1ccc(-n2c(-c3cnccn3)n[nH]c2=S)c(Br)c1 returned HRas wt GTP inactive, Rab2A wt mod inactive, Cdc42 wt GTP 79, Rac1 wt modul inactive, Rac1 act GTP bind inactive and Rab7 wt modul inactive.
`O=C(Cn1nc2ccccc2n1)N/N=C/c1cc([N+](=O)[O-])ccc1O` gave HRas wt GTP 73.0, Rab2A wt mod 70.0, Cdc42 wt GTP 70.0, Rac1 wt modul 61.0, Rac1 act GTP bind 79.0 and Rab7 wt modul inactive.
For CC(C)c1ccc(OCc2ccc(C(=O)NN3CCN(C)CC3)o2)cc1 the results were HRas wt GTP inactive, Rab2A wt mod inactive, Cdc42 wt GTP inactive, Rac1 wt modul inactive, Rac1 act GTP bind inactive and Rab7 wt modul inactive.
Cc1cc2ccccn2c1C(=O)c1cc([N+](=O)[O-])cc([N+](=O)[O-])c1 was read as HRas wt GTP 45, Rab2A wt mod 42, Cdc42 wt GTP 42, Rac1 wt modul 32, Rac1 act GTP bind 37 and Rab7 wt modul 24.
Screening O=C(CSc1ccc2nnc(-c3cccs3)n2n1)N1CCCC1 returned HRas wt GTP inactive, Rab2A wt mod inactive, Cdc42 wt GTP inactive, Rac1 wt modul 73.0, Rac1 act GTP bind inactive and Rab7 wt modul inactive.
C=CCC1(C#N)C(SC)=NC2=C(C(=O)CC(C)(C)C2)C1c1ccc(Br)cc1 (stereo not given) was read as HRas wt GTP inactive, Rab2A wt mod inactive, Cdc42 wt GTP inactive, Rac1 wt modul inactive, Rac1 act GTP bind inactive and Rab7 wt modul inactive.

Source: PubChem BioAssay (NMMLSC)
